Measurements taken from the supplement of paper PMC9433436.
± gives the standard deviation of the averaged measurements. The full ranking holds about 4,100 sequences; the median of “relative kcat/Km (krel) vs genomic leader AAAGAU” is about 1.7, and the highest 2% start at about 6.5. The sample as a whole holds a higher share of the highest values than the screen did.

Biological target: T1, E. coli RNase P holoenzyme (M1 P RNA + rnpA protein) (UniProt P0A7Y8)
T1 sequence: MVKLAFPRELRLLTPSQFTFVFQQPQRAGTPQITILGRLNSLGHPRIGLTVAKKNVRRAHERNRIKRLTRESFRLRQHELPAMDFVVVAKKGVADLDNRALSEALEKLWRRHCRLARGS
Assay: relative kcat/Km (krel) vs genomic leader AAAGAU (relative (reference leader = 1)); higher = faster RNase P cleavage
Protocol: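 HTS-Kin: a pool of ptRNA-Met (21C construct) with all 4096 combinations of 5' leader nucleotides N(-6) to N(-1) was processed in vitro by E. coli RNase P (P RNA + rnpA/C5 protein) under multiple-turnover conditions at 37 C, pH 8, 17.5 mM MgCl2. Residual substrate was Illumina-sequenced at several fractions reacted, and relative kcat/Km (krel) was computed by internal competition kinetics, calibrated to the genomic leader (AAAGAU = 1). The listed hexamer is the varied N(-6)..N(-1) leader (DNA letters), and it sits between a fixed 5' stem-loop flank (GCAUGCACGAAAGUGCGUGCUAUGAA) and the mature tRNA-Met starting GGCUACGUAGCUCAGUUGG. Two technical replicates are averaged.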

[1] = fraction of substrate reacted: ~13-16% (15.68% repeat 1, 13.17% repeat 2)
[2] = fraction of substrate reacted: ~26-29% (28.66% repeat 1, 26.4% repeat 2)
[3] = fraction of substrate reacted: ~9-10% (9.79% repeat 1, 9.1% repeat 2)

| Sequence | relative kcat/Km [1] | relative kcat/Km [2] | relative kcat/Km [3] |
| --- | --- | --- | --- |
| CTTTTA | 2.79 ± 0.91 | 3.18 ± 1.2 | 2.68 ± 0.65 |
| CAAGAT | 0.704 ± 0.019 | 1.49 ± 0.33 | 1.15 ± 0.24 |
| CACTAG | 3.2 ± 0.63 | 5.04 ± 0.72 | 2.94 ± 2.4 |
| GCCGAC | 3.49 ± 0.69 | 5.36 ± 2.2 | 2.64 ± 1.3 |
| CACTAT | 6.06 ± 2 | 8.37 ± 3.9 | 4.78 ± 1.4 |
| ATGGCA | 1.34 ± 1.2 | 1.01 ± 0.3 | – |
| GTCACG | 1.84 ± 0.86 | 3.97 ± 0.54 | – |
| GTTCAC | 4.82 ± 0.92 | 6.76 ± 2.6 | 3.88 ± 0.89 |
| TACTTC | 4.99 ± 1.3 | 6.85 ± 2.9 | 4.11 ± 1.8 |
| ATAGTC | 1.42 ± 1 | 1.68 ± 0.75 | 1.61 ± 0.89 |
| TTGTAG | 1.92 ± 0.36 | 3.78 ± 0.77 | 2.4 ± 1.1 |
| AACAAC | 3.22 ± 0.17 | 4.45 ± 1.8 | 2.99 ± 0.85 |
| TGTCGC | 2.92 ± 1.1 | 5.09 ± 2.2 | 1.87 ± 0.089 |
| GGAGAG | – | 1.19 ± 0.14 | – |
| CCAGCA | 0.452 ± 0.45 | 0.927 ± 0.46 | 1.37 ± 0.54 |
| TTCTGA | 5.18 ± 0.91 | 7.63 ± 2.7 | 4.7 ± 2.6 |
| ACCTAG | 2.93 ± 0.56 | 4.27 ± 0.99 | 2.77 ± 2.8 |
| CCCTAA | 4.41 ± 1.4 | 6.7 ± 3.1 | 3.68 ± 0.17 |
| GGCTTC | 1.31 ± 0.14 | 1.7 ± 0.44 | 0.513 ± 0.13 |
| TGTATC | 2.43 ± 0.36 | 4 ± 1.6 | 1.92 ± 0.29 |
| GTCTCC | 6.15 ± 0.65 | 8.17 ± 3.2 | 4.62 ± 1.7 |
| GACTCC | 4.26 ± 0.76 | 5.61 ± 2 | 3.31 ± 0.62 |
| TTCAAG | 3.38 ± 0.47 | 5.77 ± 2 | 2.98 ± 2.4 |
| ACTTAC | 4.09 ± 0.096 | 5.29 ± 1.6 | 3.88 ± 2.3 |
| TCACAC | 4.7 ± 1.1 | 5.86 ± 2 | 3.8 ± 1.1 |

| Sequence | relative kcat/Km [1] | relative kcat/Km [2] | relative kcat/Km [3] |
| --- | --- | --- | --- |
| GGGGCG | – | 0.656 ± 0.0035 | 0.268 ± 0.026 |
| TCCTAT | 6.02 ± 0.85 | 9.38 ± 4.8 | 4.03 ± 0.47 |
| TATTGC | 4.4 ± 0.4 | 6.68 ± 3.2 | 3.74 ± 1.7 |
| CTCAGT | 1.91 ± 1.4 | 2.13 ± 1.4 | 1.02 ± 0.51 |
| GACGAG | 1.49 ± 0.19 | 3.3 ± 0.29 | – |
| TGCTTC | 2.83 ± 0.76 | 3.73 ± 1.2 | 2.79 ± 0.96 |
| GACTTC | 4.38 ± 2.1 | 6.22 ± 3.3 | 3.65 ± 0.53 |
| GCCAGA | 2.26 ± 0.32 | 5.56 ± 1.6 | 2.6 ± 2 |
| CCAACC | 1.11 ± 0.49 | 1.3 ± 0.39 | – |
| TTCGAT | 2.71 ± 1.2 | 4.44 ± 2 | 1.69 ± 0.22 |
| GTGACT | 0.972 ± 0.2 | 1.08 ± 0.28 | – |
| GCGTCC | 1.73 ± 0.52 | 2.64 ± 0.41 | 1.32 ± 0.099 |
| TGAGGA | – | 1.42 ± 0.78 | 0.562 ± 0.032 |
| GTTTAG | 1.86 ± 0.39 | 3.84 ± 1.2 | – |
| TCGCAA | 2.55 ± 0.15 | 3.22 ± 0.85 | 2.14 ± 1.8 |
| TCCTGT | – | 2.18 ± 1.6 | – |
| CACGTA | 2.23 ± 0.31 | 3.56 ± 1.4 | 1.91 ± 1.1 |
| GCCTCC | 3.32 ± 0.14 | 5.33 ± 1.8 | 2.78 ± 1.2 |
| CTTAAC | 2.52 ± 0.82 | 3.93 ± 1.3 | 2.53 ± 1.3 |
| ATCGTA | 3.67 ± 0.92 | 5.45 ± 2.6 | 3.1 ± 0.36 |
| GACGAT | 2.06 ± 1.5 | 2.68 ± 1.1 | 1.52 ± 0.65 |
| TCCGAT | 2.91 ± 1.4 | 4.01 ± 1.3 | 2.34 ± 0.53 |
| GTCACT | 3.29 ± 0.15 | 6.31 ± 2.5 | 3.36 ± 0.97 |
| TCTCAT | 4.87 ± 1.2 | 6.39 ± 2.9 | 3.52 ± 0.79 |
| ATCCCT | 3.48 ± 0.4 | 4.42 ± 1.8 | 2.7 ± 0.55 |

| Sequence | relative kcat/Km [1] | relative kcat/Km [2] | relative kcat/Km [3] |
| --- | --- | --- | --- |
| CCTCCT | 1.23 ± 0.17 | 1.29 ± 0.79 | 2.08 ± 1.7 |
| CTCATG | 1.28 ± 0.22 | 3.1 ± 0.052 | – |
| AGCGAC | 3 ± 1.1 | 4.06 ± 1.3 | 3.26 ± 1.9 |
| GACTAC | 6.14 ± 3 | 8.43 ± 3.9 | 4 ± 0.5 |
| TTCTTG | 1.96 ± 0.17 | 4 ± 1.1 | 1.95 ± 1.7 |
| CCATAG | 0.327 ± 0.075 | 1.95 ± 0.2 | – |
| GGCGCA | 2 ± 1.2 | 3.02 ± 1.3 | 1.73 ± 0.44 |
| GGGTAA | 1.31 ± 0.21 | 1.46 ± 0.55 | 1.51 ± 0.8 |
| ATCCCG | 0.83 ± 0.4 | 1.86 ± 0.023 | 1.67 ± 1.4 |
| TTTCTA | 2.3 ± 0.57 | 2.89 ± 1.2 | 2.15 ± 0.72 |
| CACGGT | – | 1.7 ± 0.39 | – |
| CCACTT | 0.873 ± 0.61 | 1.91 ± 0.31 | 1.71 ± 0.26 |
| ATCGAA | 5.71 ± 1.4 | 8.19 ± 3.6 | 3.16 ± 0.35 |
| ATGTCA | 1.97 ± 0.16 | 2.71 ± 1 | 1.69 ± 0.74 |
| CCCTTC | 3.36 ± 0.74 | 4.51 ± 1.3 | 3.11 ± 1.4 |
| GTCTTT | 5.87 ± 1.4 | 8.44 ± 3.8 | 4.65 ± 1.2 |
| AGCACC | 2.12 ± 1.5 | 3.05 ± 1.8 | 2.38 ± 0.45 |
| CACGCT | 2.25 ± 0.6 | 3.03 ± 0.94 | 1.83 ± 0.24 |
| CGGACA | 0.739 ± 0.49 | 0.747 ± 0.23 | 0.696 ± 0.1 |
| GGTTAA | 1.16 ± 0.33 | 1.35 ± 0.6 | 0.853 ± 0.094 |
| TTTCAG | 1.83 ± 0.22 | 3.23 ± 0.79 | 2.51 ± 2.3 |
| GGCTTT | 1.76 ± 0.074 | 2.15 ± 0.52 | 2.05 ± 0.44 |
| ACCTAA | 4.49 ± 0.31 | 6.74 ± 2.3 | 2.83 ± 0.76 |
| GGGCAT | 1.51 ± 0.12 | 2.18 ± 0.97 | 1.03 ± 0.31 |
| CTATAA | 3.72 ± 0.51 | 4.92 ± 1.3 | 3.33 ± 1.3 |

| Sequence | relative kcat/Km [1] | relative kcat/Km [2] | relative kcat/Km [3] |
| --- | --- | --- | --- |
| GTCATC | 5.36 ± 1.2 | 8.03 ± 3.5 | 4.03 ± 1.8 |
| AGCTAT | 3.39 ± 1.1 | 5.23 ± 1.9 | 4.03 ± 1.8 |
| CATCGT | – | 1.54 ± 1.2 | – |
| AACGCC | 3.24 ± 1.4 | 4.53 ± 1.3 | 1.93 ± 0.48 |
| TTTGGG | – | 1.56 ± 1.5 | – |
| CCGCCT | – | 1.54 ± 0.38 | 1.45 ± 0.15 |
| AGTTCA | 2.82 ± 0.86 | 4.24 ± 1.9 | 2.22 ± 0.21 |
| GTCTCA | 5.79 ± 0.43 | 7.71 ± 2.8 | 3.83 ± 1.2 |
| CGCGCA | 2.64 ± 0.045 | 3.31 ± 0.91 | 1.86 ± 0.068 |
| TCCGAC | 4.91 ± 1.2 | 7.68 ± 3 | 3.47 ± 0.1 |
| TTCCAT | 7.43 ± 1.3 | 10.3 ± 4.6 | 4.71 ± 0.96 |
| CAGTCA | 1.64 ± 1.4 | 2.56 ± 1.5 | 1.56 ± 0.78 |
| TTGCCT | 1.33 ± 0.068 | 2.09 ± 0.58 | 1.95 ± 0.52 |
| TGCCAA | 2.55 ± 0.62 | 4.09 ± 1 | 3.18 ± 1.1 |
| GATGAG | – | 0.577 ± 0.44 | – |
| TGTAGG | 0.426 ± 0.27 | 1.61 ± 0.48 | – |
| GCCGCC | 3.21 ± 1.2 | 5.43 ± 2.6 | 2.33 ± 1.2 |
| ATCCTT | 4.36 ± 0.24 | 5.37 ± 2.3 | 3.24 ± 1.5 |
| CAGTAC | 4.92 ± 0.95 | 6.37 ± 2.2 | 3.68 ± 1.6 |
| ATCGAG | 1.29 ± 0.12 | 3.85 ± 0.66 | 2.14 ± 2.1 |
| CTCCTT | 4.28 ± 0.77 | 6.06 ± 2.3 | 3.67 ± 1.4 |
| CCGTAT | 4.32 ± 0.66 | 5.94 ± 2.6 | 3.19 ± 0.25 |
| CTCTTA | 4.69 ± 1.5 | 6.21 ± 2.8 | 2.98 ± 0.098 |
